In PubChem BioAssay AID1159580 (chemical genetic matrix, 2015):
Several values for one entry are separate records, joined by “and”; a condition that tells them apart may be missing. Equal entries are not always repeated. Screen size: about 5,500 compounds; about 2,000 (36%) were called active. Another 18% or so got no clear call; they are omitted. No stated cut-off is given here; in the data, active means normalized growth mostly below about 0.91 (no sharp cut-off); inconclusive means no clear call, values can overlap the other calls; inactive means mostly above about 0.92. The list shows a part of the results.

Experiment: chemical genetic growth profiling, strain panel (AID 1159580);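 further: tested at 20 µM; growth read once vehicle control cultures reached saturation at 30 °C; 1 = growth at the plate median or of vehicle wells; lower values mean less growth of the strain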
Details: S. cerevisiae deletion strains, growth OD

Measured: normalized growth

CC1(C)NC(=O)N(c2ccc([N+](=O)[O-])c(C(F)(F)F)c2)C1=O
inactive: locus YAL013W, strain DEP1, hits give low values 1.01 and 0.99 | locus YAL021C, strain ccr4, hits give low values 1.02 | locus YAL026C, strain drs2, hits give low values 0.983 | locus YAL030W, strain snc1, hits give low values 0.99 | locus YAL040C, strain CLN3, hits give low values 1.05 | locus YBL061C, strain skt5, hits give low values 0.98 | locus YBR009C, strain hhf1, hits give low values 0.982 | locus YBR021W, strain FUR4, hits give low values 1.02 | locus YBR023C, strain chs3, hits give low values 0.987 | locus YBR171W, strain sec66, hits give low values 0.98 | locus YBR229C, strain ROT2, hits give low values 1.01 | locus YBR231C, strain swc5, hits give low values 0.989 | locus YBR279W, strain paf1, hits give low values 0.994 | locus YCL011C, strain gbp2, hits give low values 0.985 | locus YCL016C, strain dcc1, hits give low values 0.986 | locus YCL029C, strain bik1, hits give low values 0.967 | locus YCL061C, strain MRC1 (second series), hits give low values 1 | locus YCL061C, strain MRC1, hits give low values 0.976 | locus YCL069W, strain vba3, hits give low values 0.98 | locus YCR088W, strain abp1, hits give low values 0.982 | locus YDL005C, strain med2, hits give low values 0.993 | locus YDL035C, strain GPR1, hits give low values 1 | locus YDL040C, strain nat1, hits give low values 0.984 | locus YDL074C, strain BRE1, hits give low values 1.02 | locus YDL101C, strain DUN1, hits give low values 1.01 | locus YDL134C, strain PPH21, hits give low values 1.02 | locus YDL185W, strain tfp1, hits give low values 0.977 | locus YDL192W, strain arf1, hits give low values 0.983 | locus YDR001C, strain nth1, hits give low values 0.985 | locus YDR069C, strain doa4, hits give low values 0.99 | locus YDR101C, strain arx1, hits give low values 0.982 | locus YDR137W, strain rgp1, hits give low values 0.894 | locus YDR150W, strain NUM1, hits give low values 1.03 | locus YDR159W, strain sac3, hits give low values 0.985 | locus YDR162C, strain NBP2, hits give low values 1 | locus YDR195W, strain ref2 0.975 | locus YDR297W, strain sur2, hits give low values 0.99 | locus YDR318W, strain mcm21, hits give low values 0.994 | locus YDR334W, strain swr1, hits give low values 0.989 | locus YDR335W, strain msn5, hits give low values 0.994 | locus YDR363W, strain ESC2, hits give low values 0.975 | locus YDR388W, hits give low values 0.983 | locus YDR392W, strain spt3, hits give low values 0.998 | locus YDR502C, strain sam2, hits give low values 0.984 | locus YEL003W, strain gim4, hits give low values 0.985 | locus YEL037C, strain rad23, hits give low values 0.988 | locus YEL061C, strain CIN8 (second series), hits give low values 0.989 | locus YEL061C, strain CIN8, hits give low values 0.999 | locus YER002W, strain NOP16, hits give low values 0.996 | locus YER015W, strain faa2, hits give low values 0.971 | locus YER016W, strain bim1, hits give low values 0.983 | locus YER110C, hits give low values 0.971 | locus YER111C, strain swi4, hits give low values 0.985 | locus YER155C, strain BEM2 (second series), hits give low values 0.987 | locus YER155C, strain BEM2, hits give low values 0.996 | locus YER167W, strain BCK2, hits give low values 1.01 | locus YFR010W, strain ubp6, hits give low values 0.985 | locus YGL078C, strain dbp3, hits give low values 0.986 | locus YGL086W, strain mad1, hits give low values 0.992 | locus YGL167C, strain pmr1, hits give low values 0.983 | locus YGL173C, strain kem1, hits give low values 0.976 | locus YGL227W, strain vid30, hits give low values 0.973 | locus YGL240W, strain doc1, hits give low values 0.98 | locus YGL248W, strain PDE1, hits give low values 1.01 | locus YGL253W, strain hxk2, hits give low values 0.985 | locus YGR078C, strain PAC10, hits give low values 1.01 and 0.981 | locus YGR135W, strain pre9, hits give low values 0.98 | locus YGR229C, strain SMI1, hits give low values 1.02 | locus YGR252W, strain gcn5, hits give low values 0.978 | locus YHR013C, strain ard1, hits give low values 0.97 | locus YHR027C, strain rpn1, hits give low values 0.984 | locus YHR030C, strain SLT2, hits give low values 1.01 and 0.984 | locus YHR079C, strain IRE1 (second series), hits give low values 0.988 | locus YHR079C, strain IRE1, hits give low values 1 | locus YHR094C, strain hxt1, hits give low values 0.986 | locus YHR129C, strain ARP1, hits give low values 1.01 | locus YHR142W, strain chs7, hits give low values 0.986 | locus YHR200W, strain rpn10, hits give low values 0.987 | locus YIL066C, strain RNR3, hits give low values 1.02 | locus YIL073C, strain SPO22, hits give low values 1 | locus YIL125W, strain kgd1, hits give low values 0.986 | locus YIR030C, strain dcg1, hits give low values 0.983 | locus YJL092W, strain hpr5, hits give low values 0.978 | locus YJL095W, strain BCK1 (second series), hits give low values 0.982 | locus YJL095W, strain BCK1, hits give low values 0.991 and 1 | locus YJL115W, strain asf1, hits give low values 0.992 | locus YJL129C, strain trk1, hits give low values 0.991 | locus YJL134W, strain LCB3, hits give low values 1.01 | locus YJL154C, strain vps35, hits give low values 0.988 | locus YJL164C, strain tpk1, hits give low values 0.985 | locus YJL166W, strain qcr8, hits give low values 0.986 | locus YJL168C, strain set2, hits give low values 0.987 | locus YJL187C, strain SWE1 (second series), hits give low values 1.01 | locus YJL187C, strain SWE1, hits give low values 0.981 | locus YJR043C, strain POL32, hits give low values 1 | locus YJR066W, strain TOR1, hits give low values 0.956
